This note sets out measurements from PubChem BioAssay (NCATS).

Test [1] concerns HEK293. Briefly: Cytotoxic Profiling of Annotated Libraries Using Quantitative High-Throughput Screening (AID 1296008). The note with it: Five cell lines viability, CellTiter-Glo ATP luminescence, 48-72 h; max response: active compounds read low. Put shortly:
(§1)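 Cells exposed to compounds for 48 or 72 hr at 37 degrees Celsius. Viability read as ATP-coupled luminescence with CellTiter-Glo after 10 min at room temperature.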
(ATP-based viability assays read luminescence as a measure of living cells.)

Test [2] concerns HaCat. Described as above. The note with it: Five cell lines viability, CellTiter-Glo ATP luminescence, 48-72 h; max response: active compounds read low. Put shortly:
as §1

For test [3], the system named is KB-3-1. The description is as above. The note with it: Five cell lines viability, CellTiter-Glo ATP luminescence, 48-72 h; max response: active compounds read low. Put shortly:
as §1

The subject of test [4] is NIH3T3. The test is described as above. The note with it: Five cell lines viability, CellTiter-Glo ATP luminescence, 48-72 h; max response: active compounds read low. Put shortly: as §1
Test [5] deals with MCC-13. Briefly: qHTS assay to identify novel small-molecules to repurpose for Merkel cell carcinoma treatment (AID 1296009). The note with it: MCC and control cell lines, CellTiter-Glo viability, 72 h; series mostly up to 46 µM. Put shortly: (§2)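 Cells were treated for 72 hr at 37 degree celsius with compounds in 8- or 11-point dose response. Viability was read by CellTiter-Glo luminescence, normalized to no-cell (cytotoxicity) and DMSO controls.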

Test [6] concerns MCC-26. The test is described as above. The note with it: MCC and control cell lines, CellTiter-Glo viability, 72 h; series mostly up to 46 µM. The procedure, abridged: as §2
The subject of test [7] is MKL-2. Described as above. The note with it: MCC and control cell lines, CellTiter-Glo viability, 72 h; series mostly up to 46 µM. The procedure, abridged: as §2
Test [8] relates to HEK293T. Described as above. The note with it: MCC and control cell lines, CellTiter-Glo viability, 72 h; at 44.8 µM (top of the series) unless noted. Put shortly: as §2
Test [9] concerns MKL-1. The description is as above. As to conditions: MCC and control cell lines, CellTiter-Glo viability, 72 h; series mostly up to 46 µM. Put shortly:
as §2

Test [10] relates to HACAT. The test is described as above. As to conditions: MCC and control cell lines, CellTiter-Glo viability, 72 h; at 44.8 µM (top of the series) unless noted. Put shortly: as §2

SMILES strings stand for the structures. Results filed as inconclusive are left out. Unmarked numbers belong to inactive results. Active and inactive are the calls of the source. The call rests on the fitted dose curve; in most records, active means well fitted inhibition curve with a large enough effect; inconclusive means small, poorly fitted or top-dose-only effect; inactive means flat fitted curve, though single readings scatter.
Further: nearly all actives have a fitted effect of over 60% in size.
On the % scale 0 is the no-effect control and ±100 the full control effect; potency means the concentration at half of the fitted maximal effect.

As to `CC(=O)Nc1nnc(S(N)(=O)=O)s1`, the max response in test [1] is 3.96%; in [2], 4.4%; in test [3] it was 1.55%. Besides, in [4], the call was inactive. The Potency entry in [5], in [6] and in test [7] was “inactive” each time.
Consider `Cc1ccc(Cl)c(Nc2ccccc2C(=O)O)c1Cl`, for which the compound was classed as inactive in [1] and in test [8]. Besides, the max response is -3.9% in test [2], -10.1% in [3] and 3.05% in test [4]. Besides, the Potency result in [5], in test [6] and in test [7] was “inactive” throughout.
In the case of `CCCCNc1ccc(C(=O)OCCN(C)C)cc1`, the max response in test [1] was -4%; in test [2], -3.56%; in test [3], 0.24%. Further, in test [4], the compound was classed as inactive. Also, the Potency result in test [5], in [6], in test [9] and in [7] was “inactive” throughout.
As to `Cc1nc2c([nH]1)c(=O)n(C)c(=O)n2Cc1ccco1`, the max response is 4.2% in test [1], 16.5% in [3] and -4.53% in [4]. For the same compound, the compound was called inactive in test [2] and in test [10]. For the same compound, the Potency result in test [5], in test [6] and in test [7] was “inactive” throughout.
With `C(=C\c1ccccc1)/CN1CCN(C(c2ccccc2)c2ccccc2)CC1`, the Potency in [1] was 15 µM (active). Besides, the results for the max response in test [2], in test [3] and in test [4] were -6.19%, 4.11% and -6.19%, respectively. For the same compound, the Potency entry in [5], in [6], in test [9] and in test [7] was “inactive” throughout.
On to `Cc1ccc(S(=O)(=O)NC(=O)NN2CCCCCC2)cc1`, for which the max response is -0.0062% in [1], 3.13% in test [2], 3.88% in [3] and 0.771% in test [4]. Also, the Potency entry in [5], in test [6] and in test [7] was “inactive” each time.
In the case of `CN(C)C/C=C(/c1ccc(Br)cc1)c1cccnc1`, the max response in test [1] was -10.5%; in [3] it was -12.9%. The result in test [2], in test [4] and in test [10] was inactive. Also, the Potency result in [5], in [6], in test [9] and in [7] was “inactive” throughout.
On to `CCCN(CCC)CCc1cccc2c1CC(=O)N2`, for which the call in [1] and in test [8] was inactive. The results for the max response in test [2], in test [3] and in [4] were -2.54%, -0.569% and -15.5%, respectively. The Potency entry in test [5], in test [6], in test [9] and in [7] was “inactive” in each case.
In the case of `CCN(CC)CCNC(=O)c1ccc(NC(C)=O)cc1`, the max response in test [1] is 3.23%; in test [2], 0.497%; in [3], 1.57%; in test [4], -3.76%. For the same compound, the Potency entry in test [5], in [6], in [9] and in test [7] was “inactive” each time.
As to `c1ccc2c(c1)CCCC2C1=NCCN1` (stereo unspecified), the results for the max response in test [1] and in test [3] were 3.92% and 10.6%, respectively. Also, the outcome in [2], in [4] and in test [10] was inactive. Moreover, the Potency entry in test [5], in test [6], in [9] and in test [7] was “inactive” in each case.
As to `C[C@]12C=CC(=O)C=C1CC[C@H]1[C@@H]3C[C@@H](O)[C@](O)(C(=O)CO)[C@@]3(C)C[C@H](O)[C@@]12F`, the result in test [1], in [4] and in test [8] was inactive. The max response in test [2] was -5.14%; in [3], 41.4%. The Potency result in [5], in test [6] and in [7] was “inactive” in each case.
In the case of `CCCOc1ccccc1-c1nc2n[nH]nc2c(=O)[nH]1`, the max response is 2.92% in test [1], -27% in test [3] and -1.31% in test [4]. Also, the outcome in [2] and in test [10] was inactive. The Potency result in test [5], in test [6], in test [9] and in test [7] was “inactive” each time.
As for `CC(C(=O)O)c1ccc(CC2CCCC2=O)cc1` (stereo unspecified), the compound was classed as inactive in test [1] and in test [8]. Besides, the max response in [2] was -3.69%; in [3], -8.05%; in test [4], -16.1%. In addition, the Potency result in test [5], in test [6], in test [9] and in test [7] was “inactive” each time.
As for `NC(=Nc1ccccc1)Nc1ccccc1`, the result in test [1], in test [2], in test [4], in test [10] and in test [8] was inactive. For the same compound, the max response is 2.68% in [2] and -0.581% in [4]. Besides, the Potency result in [5], in [6], in test [9] and in [7] was “inactive” throughout.
On to `COc1cc(Cc2cnc(N)nc2N)cc(OC)c1OC`, for which the call in [1], in test [2], in test [10] and in test [8] was inactive. Further, the max response in test [4] is -0.336%. For the same compound, the Potency entry in test [5], in test [6] and in test [7] was “inactive” each time.
Consider `CCn1cc(C(=O)O)c(=O)c2cc3c(cc21)OCO3`, for which the max response in [1] is -14.3%; in test [2], -9.91%; in test [3], -12.7%; in test [4], -23.3%. Also, the Potency entry in test [5], in test [6] and in test [7] was “inactive” in each case.
For `Cc1cc(C)c(/C=C2\C(=O)Nc3ccccc32)[nH]1`, the result in test [1] and in test [8] was inactive. The max response in [2] was -11.3%; in test [4], -17.1%. Also, the Potency entry in [5], in [6], in [9] and in [7] was “inactive” each time.
With `CC(=O)OC(C)C[N+](C)(C)C` (stereo unspecified), the values for the max response in [1] and in test [4] were 3.97% and 2.06%, respectively. Moreover, the result in [2] and in test [10] was inactive. The Potency entry in test [5], in [6] and in [9] was “inactive” each time.
In the case of `NC(=O)c1cn(Cc2c(F)cccc2F)nn1`, the max response in test [1] was 4.15%; in test [2], 0.796%; in test [3], -1.38%; in [4] it was -0.364%. In addition, the Potency entry in test [5], in test [6] and in test [7] was “inactive” in each case.
For the compound `C[n+]1cc2c3c(ccc2c2ccc4cc5c(cc4c21)OCO5)OCO3`, the Potency in test [1] was 1.16 µM (active); in [2], 2.59 µM (active); in test [4] it was 4.61 µM (active); in test [6], 3.66 µM (active); in test [7], 651 nM (active). Also, the max response in test [3] is -95.7%.
